Sampled rows, rich in hits. Any-hit rate of the full collection: about 3.4%.
GPR151 activ: activators of human GPR151; AID 1508602; 1% of 650,000 active; activation, % at 11.2 µM; PathHunter beta-arrestin GPR151 cells, luminescence; Q8TDV0; in the data active = activation above about 4.9%
MITF primary: human MITF inhibition, primary screen. O75030. AlphaScreen MITF homodimerization, bead proximity signal. inhibition, % at 2.6 µM. 0.91% of 650,000 active. AID 1259374; in the data active = inhibition above about 50%
Target sequence (O75030 whole entry, looked up): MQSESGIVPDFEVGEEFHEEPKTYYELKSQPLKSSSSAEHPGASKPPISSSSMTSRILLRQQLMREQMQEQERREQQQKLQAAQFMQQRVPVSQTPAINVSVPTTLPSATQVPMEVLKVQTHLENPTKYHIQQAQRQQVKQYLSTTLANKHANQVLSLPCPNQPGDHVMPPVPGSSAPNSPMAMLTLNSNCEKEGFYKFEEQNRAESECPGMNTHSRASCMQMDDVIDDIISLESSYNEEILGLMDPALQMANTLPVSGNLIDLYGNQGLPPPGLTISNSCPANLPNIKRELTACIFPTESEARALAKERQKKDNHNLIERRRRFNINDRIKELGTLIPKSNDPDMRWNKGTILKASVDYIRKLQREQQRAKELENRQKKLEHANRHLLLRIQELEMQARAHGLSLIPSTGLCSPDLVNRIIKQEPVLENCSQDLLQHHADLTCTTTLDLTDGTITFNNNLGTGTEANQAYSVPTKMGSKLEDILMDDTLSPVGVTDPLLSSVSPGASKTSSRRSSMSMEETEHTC
TEAD-YAP block: TEAD-YAP interaction inhibition; HEK-TIYL cells, TEAD-Gal4/YAP UAS-luciferase luminescence; 1.4% of 640,000 active; inhibition, % at 9.12 µM; AID 1259422; in the data active = inhibition above about 32%
FBW7 activator: human FBW7 E3 ligase activation, primary screen; 0.13% of 650,000 active; AlphaScreen FBW7–phospho-cyclin E peptide binding, activator screen; Q969H0; normalized activity (activation), % at 26.1 µM; AID 1259310; in the data active = normalized activity above about 1.9%;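 also: purified mutant Fbw7 with reduced substrate affinity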
GPR151 confirm: confirmation of human GPR151 activators | GPR151 PathHunter beta-arrestin cells, luminescence, 90 min; % of EA-reagent control over plate median | 6,700 tested, under 10 active | activation, % at 11.2 µM | shares compounds with GPR151 activ;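 active = mean percent activation across replicates above the confirmation screen cutoff of 4.91%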
GPR119 ag: GPR119 activation, counter-screen for GPR151 activators; GPR119 PathHunter beta-arrestin cells, luminescence, 90 min; 0 = compound-well median, 100 = enzyme-acceptor control; 0.3% of 6,700 active; shares compounds with GPR151 activ; activation, % at 11.2 µM;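 active = mean percent activation in the counterscreen above 29.09%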;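 also: counterscreen on off-target GPR119 to flag nonselective hits from the GPR151 activator screen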
Of the large screens only hits and unclear results are named; the others gave an inactive call (follow-up assays come after a bar, where shown); ! = not confirmed by another sample.

CC(C)Oc1ccc(C2CC(=O)NC3=C2C(=O)CCC3)cc1 (stereo unspecified)	none
COc1cccc(CN2CCN(C(=O)CCC3(C)CCC(=O)N3)CC2=O)c1 (stereo unspecified)	GPR151 activ 7.8 | GPR151 confirm inactive | GPR119 ag inactive
O=C(COc1ccccc1)Nc1ccc2oc(-c3ccccc3)nc2c1	GPR151 activ 6.3 | GPR151 confirm inactive | GPR119 ag inactive
Cc1sc2nc(C3CC3)nc(SCC(=O)Nc3ccc4c(c3)OCCO4)c2c1C	none
C=CCOc1ccc(C(=O)N(Cc2nc(-c3ccc(OC)c(OC)c3)no2)C(C)C)cc1	GPR151 activ 12 | GPR151 confirm inactive | GPR119 ag inactive
Nc1nccc(-c2ccc3nc(C4COc5ccc(C(=O)NCc6ccccc6)cc5C4)[nH]c3c2)n1 (stereo unspecified)	none
CCc1ccc(C2C(C(C)=O)=C(O)C(=O)N2CCNCCO)cc1 (stereo unspecified)	GPR151 activ 5.4 | GPR151 confirm inactive | GPR119 ag inactive
COc1cc(C#N)ccc1OCC(=O)N(C)Cc1ccc(F)cc1	GPR151 activ 8.0 | GPR151 confirm inactive | GPR119 ag inactive
COc1ccc2ccccc2c1CN1CCN(CC(C)(C)C)C(CCO)C1 (stereo unspecified)	GPR151 activ 7.7 | GPR151 confirm inactive | GPR119 ag inactive
CCOC(=O)c1[nH]c(C)c(C(=O)Nc2ccc(C)c(C)c2)c1C	GPR151 activ 5.0 | GPR151 confirm inactive | GPR119 ag inactive
COC(=O)c1ccc2nc(-c3ccc(S(C)(=O)=O)cc3)cn2c1	none
Cc1cnc(Nc2ccc(C(F)(F)F)cc2)nc1Nc1ccc2c(c1)OCO2	none
CC(=O)c1ccc(NC(=O)C(=O)NC2CCCc3ccccc32)cc1 (stereo unspecified)	GPR151 activ 6.7 | GPR151 confirm inactive | GPR119 ag inactive
Cc1ccc(C(C)CCN2CCCC(c3ccn[nH]3)C2)o1 (stereo unspecified)	none
COc1ccc(N2CCN(Cc3ccc([N+](=O)[O-])s3)CC2)cc1	GPR151 activ 5.1, MITF primary 55.6 | GPR151 confirm inactive | GPR119 ag inactive
CC(=O)c1cccc(NC(=O)COC(=O)[C@H](C(C)C)N2C(=O)c3ccccc3C2=O)c1	none
CC(C)(C)c1[nH]nc2c1C(c1cc3c(cc1[N+](=O)[O-])OCO3)C(C#N)=C(N)O2 (stereo unspecified)	none
COc1ccccc1C1=N/C(=C\c2ccc(Cl)c(Cl)c2)C(=O)O1	none
COc1cc(SC)ccc1C(=O)Nc1ccc2c(c1)OC(C)(C)O2	GPR151 activ 5.2 | GPR151 confirm inactive | GPR119 ag inactive
COc1ccc(NC(=O)N2CCC(CN3CCOCC3)CC2)cc1OC	GPR151 activ 6.9 | GPR151 confirm inactive | GPR119 ag inactive
CN1CCN(c2ccccc2NC(=O)c2ccc([N+](=O)[O-])o2)CC1	GPR151 activ 5.7 | GPR151 confirm inactive | GPR119 ag inactive
Cc1ccc(-c2cc(C(=O)NN)[nH]n2)cc1	none
CCN(CC)CCN(C)Cc1ccccc1C	GPR151 activ 5.0 | GPR151 confirm inactive | GPR119 ag inactive
CCCC(=O)Nc1ccccc1NC(=O)Cc1ccc(OC)cc1	GPR151 activ 5.4 | GPR151 confirm inactive | GPR119 ag inactive
C/C(=N\NC(=O)COc1ccccc1[N+](=O)[O-])c1ccc(Cl)cc1	GPR151 activ 7.1 | GPR151 confirm inactive | GPR119 ag inactive
COc1ccc(-c2nc(N3CCN(C)CC3)[nH]c(=O)c2C#N)cc1	none
COc1cccc([C@@H]2Oc3ccc(OC)cc3C(=O)C2OC(=O)NC2CCCC2)c1 (stereo partly specified)	none (no result: TEAD-YAP block)
Cc1cc(C(=O)COC(=O)c2cccc(S(=O)(=O)N(C)C)c2)c(C)n1CC1CCCO1 (stereo unspecified)	none
CN(C)CCNC(=O)C(=O)NCC1OCCN1S(=O)(=O)c1cccs1 (stereo unspecified)	GPR151 activ 6.3 | GPR151 confirm inactive | GPR119 ag inactive
CCOC(=O)c1sc(NC(=O)c2ccccc2NS(=O)(=O)c2ccc(C)cc2)nc1-c1ccccc1	none
CCOC(=O)c1c(NC(=O)C2CC2c2ccccc2)sc(C)c1C (stereo unspecified)	none
Cc1ccc(-c2cc(C(F)(F)F)n3nc(C(=O)NN4CCOCC4)cc3n2)cc1C	GPR151 activ 5.3 | GPR151 confirm inactive | GPR119 ag inactive

Compound activity deposited in PubChem by The Scripps Research Institute Molecular Screening Center.
